Source: PubChem (several laboratories)
The list is not random: actives were taken first. Their share in the collection is about 2.7%.
MsrA inh = inhibits bovine methionine sulfoxide reductase A; hit rate 0.75% among 360,000; AID 651718; inhibition, % at 15.5 µM; purified bovine MsrA, absorbance read-out; in the data active means inhibition above about 4.5%
bovine MsrA act = activators of bovine methionine sulfoxide reductase A; purified bovine MsrA, absorbance read-out; activation, % at 10.6 µM; hit rate 0.3% among 360,000; in the data active means activation above about 7.5%
rCAG binder = binds r(CAG) RNA repeats | r(CAG) RNA repeat, TO-PRO-1 dye displacement fluorescence | inhibition, % at 3 µM | hit rate 1.3% among 370,000 | AID 651821;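 active means inhibition above the plate cutoff, the mean of all test compounds on that plate plus 3 SD, cut at about 35% in these data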;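 further: higher means more dye released from RNA so lower well fluorescence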
NadD block = inhibitors of Staphylococcus aureus NadD; AID 602399; inhibition, % at 20 µM; purified NadD enzyme, colorimetric absorbance read-out; hit rate 0.78% among 360,000; in the data active means inhibition above about 26%
MsrA act confirm = bovine methionine sulfoxide reductase A activation confirmed. shares compounds with bovine MsrA act. purified bovine MsrA, absorbance read-out. activation, % at 10.6 µM. hit rate 12% among 1,000; in the data active means activation above about 4%;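 further: enzyme coupled to thioredoxin and thioredoxin reductase with NADPH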
Large screens that a line does not name were inactive (follow-up assays come after a bar, where shown).

CCCn1c(=O)c2ccccc2n2c(SCC(=O)c3ccccc3)nnc12	bovine MsrA act 12.3 | MsrA act confirm inactive
C/C(=N/NC(=O)c1ccoc1C)c1cccs1	none (no result: MsrA inh, bovine MsrA act, NadD block)
COc1ccc(N=C2S/C(=C\c3ccc(N4CCOCC4)o3)C(=O)N2CCc2c[nH]c3ccccc23)cc1	none (no result: MsrA inh, rCAG binder)
COc1cccc(N2CCN(CC(=O)NCc3ccccc3C)CC2)c1	none (no result: MsrA inh, bovine MsrA act, NadD block)
COC(=O)c1ccc(/C=C2\CCn3c2nc2cc(C(=O)O)ccc2c3=O)cc1	none (no result: MsrA inh, rCAG binder)
COC(=O)[C@]12C[C@H](CC(=O)NCCc3ccccc3OC)C(=O)N(CCc3ccc(OC)c(OC)c3)C1=C[C@H](C1CCCC1)O[C@@H]2C	none (no result: MsrA inh, bovine MsrA act, NadD block)
COc1ccc(NC(=O)NC(C)c2ccccc2)cc1 (centres undefined)	bovine MsrA act 17.3 | MsrA act confirm inactive
Cn1cccc1CC(=O)NN=C/C=C\c1ccco1	none (no result: MsrA inh, bovine MsrA act, NadD block)
CCCCN(C)C(=O)c1cc2cc3ccc(OC)cc3nc2o1	bovine MsrA act 17 | MsrA act confirm inactive
Cc1ccc(/C=C2\C(=O)ON=C2c2ccccc2)o1	none
N#Cc1ccc2c(=O)n(-c3ccccc3)sc2c1	none
CC(C)C[C@H]1CN(CCCC[C@@H]2CNC(=O)C(=O)N2CCc2ccccc2)C(=O)C(=O)N1Cc1ccccc1	bovine MsrA act 19.1 | MsrA act confirm inactive
CCCCCn1cnc2sc(CC)cc2c1=O	bovine MsrA act 14.2 | MsrA act confirm inactive
CC(C)Oc1cccc(NC(=O)C2(C)CCN2C(=O)C(C)C)c1 (centres undefined)	none
CCOC(=O)C(C)c1c(C)[nH]c(=S)[nH]c1=O (centres undefined)	none
CCOc1cccc(C(c2c(C)n(C)n(-c3ccccc3)c2=O)c2c(C)n(C)n(-c3ccccc3)c2=O)c1OC	bovine MsrA act 13 | MsrA act confirm inactive
CCN1CCN(C2=C(NS(=O)(=O)c3ccc(Br)cc3)C(=O)c3ccccc3C2=O)CC1	bovine MsrA act 8.2 | MsrA act confirm inactive
N#Cc1cnn(-c2ccc([N+](=O)[O-])cc2[N+](=O)[O-])c1N	bovine MsrA act 8.3 | MsrA act confirm inactive
Cc1ccc2nc(-c3ccc(NC(=O)CSc4nnc(-c5cc(C)[nH]n5)n4N)cc3)sc2c1	none (no result: MsrA inh, bovine MsrA act, NadD block)
Cc1nnc(Sc2c(N)n(C)c(=O)[nH]c2=O)s1	bovine MsrA act 11 | MsrA act confirm inactive
CC(NC(=O)c1ccc(CS(=O)(=O)c2ccc(Cl)cc2)o1)c1ccc2c(c1)OCCO2 (centres undefined)	bovine MsrA act 8.6 | MsrA act confirm inactive
c1ccn(CCc2ccncc2)c1	none
COc1cc2c(cc1OC)-c1cc(Nc3ccc(C(=O)O)cc3)nc(=O)n1CC2	none
CC(C)C[C@H]1COc2cc(N3CC[C@@H](O)C3)ccc2S(=O)(=O)N1	bovine MsrA act 9.9 | MsrA act confirm inactive
CC1(C)Cc2c(sc(/N=C/N3CCCCCC3)c2C#N)C(C)(C)N1	none
COc1cccc(NC(=O)C(C)OC(=O)c2n[nH]c3ccccc23)c1 (centres undefined)	bovine MsrA act 16.1 | MsrA act confirm inactive
CN(CC(=O)Nc1ccccc1N1CCOCC1)S(=O)(=O)c1ccc(Cl)cc1	bovine MsrA act 8.0 | MsrA act confirm 5.5
CCN1CCN(c2ccc(S(=O)(=O)N3CCCCC3)cc2NC(=O)c2cccc(C)c2)CC1	bovine MsrA act 9.3 | MsrA act confirm inactive
Cc1nn(C)c(C)c1CN(C)C(=O)C1(C)CC1(Br)Br (centres undefined)	bovine MsrA act 9.6 | MsrA act confirm inactive
CCOC(=O)[C@]12CCCCC/C=C\1N(CCc1ccc(Cl)cc1)C(=O)[C@H]2CC(=O)NCC12CC3CC(CC(C3)C1)C2	none (no result: MsrA inh, bovine MsrA act, NadD block)
CCN(CC)C(=O)CSc1ncnc2sc(-c3ccccc3)cc12	bovine MsrA act 7.7 | MsrA act confirm inactive
Cc1nc(NC(=O)CSc2nnc(-c3ccc4c(c3)OCO4)o2)c(Cl)cc1Cl	none
Cc1ccc(NC(=O)CN(C)C(=O)c2cccc(S(=O)(=O)N3CCc4ccccc4C3)c2)cc1	bovine MsrA act 10 | MsrA act confirm inactive
Cn1ncc2c(=O)n(CC(=O)NC34CC5CC(CC(C5)C3)C4)cnc21	bovine MsrA act 9.0 | MsrA act confirm inactive
COc1ccc(-c2c(C)nn3c(N4CCN(Cc5ccccc5)CC4)cc(C)nc23)cc1OC	bovine MsrA act 8.3 | MsrA act confirm inactive
CCOC(=O)C1CCCN(C/C=C/c2ccccc2[N+](=O)[O-])C1 (centres undefined)	bovine MsrA act 7.9 | MsrA act confirm inactive
CC(=O)Nc1cccc(OCCCNC(=O)c2ccc(F)cc2)c1	bovine MsrA act 9.0 | MsrA act confirm inactive
Cn1c(/C(C#N)=C(\O)c2cc(Cl)sc2Cl)nc2ccccc21	none
Cc1c(NC(=O)c2ccc(C(C)(C)C)cc2)cccc1[N+](=O)[O-]	bovine MsrA act 11 | MsrA act confirm inactive
Cc1ccc(-c2csc(NC(=O)c3ccc(Br)cc3)c2C(=O)O)cc1	none
CCOC(=O)[C@H]1[C@H]2COc3ccc(OC)cc3[C@@H]2N2C(=O)CN(Cc3ccc(C)cc3)C(=O)[C@@]12C	bovine MsrA act 14 | MsrA act confirm inactive
CC(=O)N(C)C[C@H]1Oc2ncc(Br)cc2C(=O)N([C@H](C)CO)C[C@@H]1C	none
Cc1cccc(S(=O)(=O)N(C)C[C@H]2OCc3cnnn3CCCC(=O)N([C@H](C)CO)C[C@H]2C)c1	none
COc1ccc(Cn2nnnc2C(c2cccs2)N2CCOCC2)cc1 (centres undefined)	bovine MsrA act 7.8 | MsrA act confirm inactive
COc1ccccc1CNC(=O)c1ccc(NC2=NC3CS(=O)(=O)CC3S2)cc1 (centres undefined)	none
CC1CC(C(F)(F)F)n2ncnc2N1 (centres undefined)	bovine MsrA act 9.2 | MsrA act confirm inactive
O=C(COC(=O)c1cc(F)cc(F)c1)Nc1cccnc1Cl	bovine MsrA act 9.1 | MsrA act confirm inactive
CCc1nnc(NS(=O)(=O)c2ccc(NC(=O)OC)cc2)s1	none
Cn1cc([C@]2(O)C(=O)N(c3ccccc3)c3ccccc32)c2ccccc21	none (no result: bovine MsrA act, NadD block)
CCOC(=O)c1csc(-c2snnc2C)n1	bovine MsrA act 8.0 | MsrA act confirm inactive
O=C(NC(=O)c1cccc(F)c1)OC[C@@H]1CCCN2CCCC[C@H]12	bovine MsrA act 8.8 | MsrA act confirm inactive
CC(NCC(=O)Nc1ccccc1C(=O)NC1CC1)c1ccco1 (centres undefined)	none
Cc1ccc(NC(=O)C(C)c2ccc([N+](=O)[O-])cc2)cc1Cl (centres undefined)	bovine MsrA act 20 | MsrA act confirm inactive
CN(Cc1ccccc1)C(=O)c1csc([C@@H]2O[C@H](CO)[C@H](O)[C@H](O)[C@H]2O)n1	bovine MsrA act 13.5 | MsrA act confirm inactive
Cc1ccc(S(=O)(=O)Nc2cc(C(F)(F)F)ccc2N2CCOCC2)c(C)c1	none
Fc1ccc(-c2nnc(SCc3ncc(-c4ccccc4)o3)n2CC2CCCO2)cc1 (centres undefined)	bovine MsrA act 11.3 | MsrA act confirm inactive
COC(=O)[C@@]1(Cc2ccc(F)cc2)[C@H]2c3cc(C(=O)N(C)C)n(CCc4c[nH]c5ccc(O)cc45)c3C[C@H]2CN1C(=O)c1ccccc1	none
COc1ccc(C(=O)N/N=C/C(Br)=C/c2ccccc2)cc1	none
Cc1cccc(S(=O)(=O)C(C#N)c2nc3ccccc3nc2N2CC(C)OC(C)C2)c1 (centres undefined)	none
Cc1oc2c(c(C)cc3oc(=O)c(CC(=O)N[C@@H](C)C(=O)O)c(C)c32)c1C	none
COc1cccc(C=NNC(=O)c2ccncc2)c1O	none
NS(=O)(=O)c1ccc(CCNC(=O)CN2CCN(S(=O)(=O)c3ccccc3F)CC2)cc1	none
S=c1[nH]ccc2ccccc12	bovine MsrA act 9.8 | MsrA act confirm inactive
COc1cccc(/C=C2/C(=O)NN(c3ccc(Br)cc3)C2=O)c1O	none
CCCN1CCN(C(=O)CS(=O)(=O)Cc2nc(-c3cccc(OC)c3)oc2C)CC1	bovine MsrA act 9.3 | MsrA act confirm inactive
Cn1ccsc1=NC(=O)c1ccc([N+](=O)[O-])o1	bovine MsrA act 8.8 | MsrA act confirm inactive
